We go through 20 compounds from PubChem BioAssay (NCI).

Structures are written as SMILES. Compounds without any hit were thinned out: in the full panel of roughly 79,000, 15% have a hit. Unmarked numbers belong to inactive results. Active and inactive are the calls of the source. No stated cut-off is given here; in the data, active means growth inhibition above about 70%; inactive means the rest.

A short description of assay [1]: NCI Yeast Anticancer Drug Screen. Data for the rad50 strain (AID 155).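 Further: 0% = growth of vehicle-only cultures of the same strain.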 The note with it: S. cerevisiae rad50 strain growth inhibition; at 50.0 µM; active compounds read high. The procedure, abridged: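 A DNA repair-deficient yeast mutant serves as the test organism; compound-induced growth inhibition is calculated against vehicle-treated cells.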
Assay [2] is described as follows: NCI Yeast Anticancer Drug Screen. Data for the mec2-1 strain (AID 157). The note with it: S. cerevisiae mec2-1 strain, at 50.0 µM, active compounds read high. The procedure, abridged: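 Growth inhibition is read against vehicle-treated controls after compound exposure of the mec2-1 yeast strain, which is defective in DNA damage repair or cell cycle control.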
A short description of assay [3]: NCI Yeast Anticancer Drug Screen. Data for the sgs1 mgt1 strain (AID 161).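 Further: 0% = growth of cultures given vehicle only.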 The note with it: S. cerevisiae sgs1 mgt1 strain, at 50.0 µM, active compounds read high. The procedure, abridged: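 Percent growth inhibition was derived by comparing compound-exposed mutant yeast with vehicle-exposed cultures. The strain carries alterations in DNA damage repair.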
Assay [4] can be described thus: NCI Yeast Anticancer Drug Screen. Data for the cln2 rad14 strain (AID 165).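 Further: 0% = growth equal to vehicle treated cultures.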 The note with it: S. cerevisiae cln2 rad14 strain, at 50.0 µM, active compounds read high. The procedure, abridged:
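Growth inhibition, relative to vehicle-treated controls, is the read-out. The test organism is a yeast strain with defined genetic alterations, cln2 rad14.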

Assay [5] can be described thus: NCI Yeast Anticancer Drug Screen. Data for the bub3 strain (AID 167). The note with it: S. cerevisiae bub3 mutant strain, at 50.0 µM, active compounds read high. The procedure, abridged: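 Inhibition values come from growth of compound-treated mutant yeast normalised to vehicle-treated controls.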
Assay [6] is described as follows: NCI Yeast Anticancer Drug Screen. Data for the mlh1 rad18 strain (AID 175). The note with it: S. cerevisiae mlh1 rad18 strain growth inhibition; at 50.0 µM; active compounds read high. The procedure, abridged: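 Cells of a genetically altered yeast strain, deficient in DNA damage repair, were treated with compound. Their growth was then compared with that of vehicle-treated cultures to give inhibition.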

Take `COC(=O)C1(CC(=O)C(c2ccccc2)c2ccccc2)NC(=S)NC(=O)C1C#N` (stereo not given): the growth inhibition in assay [1] was 5.6%; in assay [2], 4.65%; in assay [3], -12.8%; in assay [4], -2.7%; in assay [5], 0.55%; in assay [6], -8.9%.
Turning to `COC(=O)CC1C=CC(OC)[C@@]2(C)C(=O)C(OC)=CC(=O)[C@@H]12` (stereo not given in full), the growth inhibition was 8.7% in assay [1]; -15.1% in assay [2]; -11.4% in assay [3]; 19.6% in assay [4]; 2.4% in assay [5]; -3.45% in assay [6].
Take `O=C(COc1ccccc1[N+](=O)[O-])Nc1cccnc1`: the growth inhibition was -18.9% in assay [1]; -10.8% in assay [2]; -12.3% in assay [3]; -9.25% in assay [4]; -3.25% in assay [5]; 8.25% in assay [6].
As for `CCCCCOC(=O)c1c(Cl)c(Cl)c(C(=O)OCCCCC)c(Cl)c1Cl`, the growth inhibition is -18.2% in assay [1]; -39% in assay [2]; 0.85% in assay [3]; -6.85% in assay [4]; -6.5% in assay [5]; -9% in assay [6].
As for `CCOc1ccc(/C=C/c2ccc(OCC)cc2)cc1`, the growth inhibition in assay [1] is -4.65%; in assay [2] it was -16.4%; in assay [3], -8.9%; in assay [4], -1.5%; in assay [5], 8.55%; in assay [6] it was -24.3%.
Regarding `SCc1ccc(CS)s1`, the growth inhibition is 4.65% in assay [1]; -1.75% in assay [2]; -1.65% in assay [3]; 17.8% in assay [4]; 23.2% in assay [5]; -4.3% in assay [6].
On to `COc1ccccc1-c1nc2ccccc2c(=O)[nH]1`, for which the growth inhibition was 12.8% in assay [1]; -25.9% in assay [2]; -14.1% in assay [3]; 8.5% in assay [4]; 6.4% in assay [5]; 2.25% in assay [6].
Regarding `Cc1ccc(S(=O)(=O)N/N=C2/C(=O)N(c3ccc(Cl)cc3C)C(=O)C(=O)C2c2nc3ccccc3s2)cc1` (stereo not given), the growth inhibition is 0.85% in assay [1]; 20.7% in assay [2]; 1.85% in assay [3]; 7.5% in assay [4]; -2.1% in assay [5]; 11.2% in assay [6].
Take `CC(=O)N(C)c1cccc2ccccc12`: the growth inhibition was 17.9% in assay [1]; -1.35% in assay [2]; 9.85% in assay [3]; -4.65% in assay [4]; 6.75% in assay [5]; 5.2% in assay [6].
Turning to `COc1cccc2c1C(=O)C=CC2=O`, the growth inhibition in assay [1] is 76.8% (active); in assay [2], 80.7% (active); in assay [3], 84.3% (active); in assay [4], 87.2% (active); in assay [5], 87.2% (active); in assay [6], 91.8% (active).
Consider `CC(NC(=O)NC(C)(C)C)NC(=O)C(N)CC(=O)O` (stereo not given), for which the growth inhibition in assay [1] was -51.8%; in assay [2] it was -20.1%; in assay [3], -25.4%; in assay [4], 19.4%; in assay [5] it was 12.7%; in assay [6], -20.4%.
Regarding `CC(CC(C(=O)N(C)C)(c1ccccc1)c1ccccc1)[N+](C)(C)[O-]` (stereo not given), the growth inhibition in assay [1] was 5.5%; in assay [2] it was 17.4%; in assay [3], 0.1%; in assay [4], 11.9%; in assay [5], 13.3%; in assay [6], 3.8%.
As for `Cc1ccccc1C(=O)c1cc(O)ccc1O`, the growth inhibition in assay [1] is -11.2%; in assay [2] it was -10.1%; in assay [3], -1.25%; in assay [4], -8%; in assay [5] it was -16.3%; in assay [6], -5.2%.
Take `COc1cc2ccc3c4c(OC)cc5c(c4c[n+](C)c3c2cc1OC)OCO5`: the growth inhibition in assay [1] was 88% (active); in assay [2], 91.3% (active); in assay [3], 88.3% (active); in assay [4], 88.7% (active); in assay [5], 90% (active); in assay [6], 87.2% (active).
With `O=C(N/C=C(/c1ccccc1)S(=O)Cc1ccccc1)Nc1ccccc1Cl` (stereo not given), the growth inhibition in assay [1] is -8.45%; in assay [2] it was -27.6%; in assay [3], 0.85%; in assay [4] it was -15.2%; in assay [5], -9.7%; in assay [6], -24.9%.
On to `Cc1ccc(CNC(=O)NC(C)(C)C)cc1`, for which the growth inhibition in assay [1] was -3.05%; in assay [2] it was -8.45%; in assay [3], -2.65%; in assay [4], -50.2%; in assay [5], 1.85%; in assay [6] it was 0.1%.
In the case of `CCOC(=O)/C(=C\c1ccc(N(C)C)cc1)S(=O)(=O)C(F)(F)C(F)(F)C(F)(F)C(F)(F)F`, the growth inhibition in assay [1] is 2%; in assay [2], 9.6%; in assay [3], 6.1%; in assay [4] it was -9.7%; in assay [5], 4.75%; in assay [6], 15.2%.
Regarding `COc1cc(NN=C(C#N)C#N)c(OC)cc1Cl`, the growth inhibition in assay [1] was 37.6%; in assay [2], 11.2%; in assay [3] it was 48%; in assay [4], 23.1%; in assay [5], 40.7%; in assay [6], 34.7%.
In the case of `Cc1cc(C)c2c(SCc3ccc(Cl)cc3Cl)nc(N)nc2n1`, the growth inhibition in assay [1] was 31.8%; in assay [2] it was 12.3%; in assay [3] it was 45.9%; in assay [4], -27.9%; in assay [5], 7.1%; in assay [6], 44.8%.
For `Cc1cccc(NCc2ccncc2)n1`, the growth inhibition is 19.2% in assay [1]; 9.2% in assay [2]; 26.8% in assay [3]; 2.15% in assay [4]; 1.85% in assay [5]; 6.75% in assay [6].
